The supplement of paper PMC13380429
A number with no mark means an inactive call.

Tested on: Vero E6 infected with SARS-CoV-2
Assay: inhibition of SARS-CoV-2 cytopathic effect; higher = more antiviral protection, active = above 15
Settings: 48 h

Structure (SMILES) | inhibition of SARS-CoV-2 cytopathic effect (1 nM) [%] | inhibition of SARS-CoV-2 cytopathic effect (8.33 nM) [%] | inhibition of SARS-CoV-2 cytopathic effect (100 nM) [%] | inhibition of SARS-CoV-2 cytopathic effect (833.33 nM) [%] | inhibition of SARS-CoV-2 cytopathic effect (10000 nM)
CN1CCN(c2nc3ccccc3nc2Cl)CC1 | -3.46 | -0.96 | -3.46 | 0.73 | 5.89%
Clc1ccccc1CN1CCc2sccc2C1 [ticlopidine] | -1.31 | -0.14 | 0.36 | 1.94 | -1.5%
CC(=O)OCC(CCn1cnc2cnc(N)nc21)COC(C)=O [famciclovir] | -0.42 | -2.15 | -3.04 | -0.25 | -2.48%
CCC(NC(C)C)C(O)c1ccc(O)c(O)c1 (stereo not given) [isoetharine] | -0.44 | 0.06 | -2.12 | -0.61 | 1.5%
COc1cc2c(NC3CCN(CC4CCCCC4)CC3)nc(N3CCCN(C(C)C)CC3)nc2cc1OCCCN1CCCCC1 | 0.74 | -1.71 | -3.06 | 0.36 | -20.7%
Cc1cc(-c2ncc(CC(=O)Nc3ccc(-c4cnccn4)cn3)cc2C)ccn1 | -0.34 | -0.01 | -1.16 | 1.44 | 2.89%
O=C1c2ccccc2C(Cc2ccnc(F)c2)(Cc2ccnc(F)c2)c2ccccc21 | 0.2 | 0.21 | 5.3 | 2.26 | -2.51%
Nc1ccc(S(=O)(=O)NC(=O)c2ccccc2)cc1 [sulfabenzamide] | -2.34 | -0.25 | -1.3 | -0.48 | -0.81%
Cc1cnc(CNC(=O)c2c(=O)c3ccc(N4CCCN(C)CC4)nc3n3c2sc2ccccc23)cn1 | 0.83 | -2.59 | -1.2 | 4.48 | 0.59%
C/C(=C\CNc1ncnc2[nH]cnc12)CO [zeatin] | -3.72 | -2.49 | -0.97 | 0.86 | -1.15%
N=C(N)NS(=O)(=O)c1ccc(N)cc1 [sulfaguanidine] | 1.47 | 1.27 | -0.35 | 0.47 | 1.22%
O=C1[C@@H]2[C@H]3CC[C@H](C3)[C@@H]2C(=O)N1CCCCN1CCN(c2ncccn2)CC1 [tandospirone] | 2.41 | 0.1 | -0.17 | 1.06 | 0.15%
CC(C)c1cc(-c2n[nH]c(=O)n2-c2ccc3c(ccn3C)c2)c(O)cc1O [ganetespib] | -2.33 | -3.79 | -1.43 | -1.16 | -7.9%
Clc1ccc(COC(Cn2ccnc2)c2ccc(Cl)cc2Cl)c(Cl)c1 (stereo not given) [miconazole] | -1.92 | 0.22 | -0.38 | 0.7 | -4.16%
CCCCNc1nc(N)c2[nH]c(=O)n(Cc3ccc(OCCN(C)C)nc3)c2n1 | -1.79 | 0.48 | 2.36 | -0.4 | -0.44%
Cn1nc(-c2ccc(C(F)(F)F)cc2)nc2c(=O)n(C)c(=O)nc1-2 [walrycin-B] | -1.05 | -0.74 | 1.15 | 12.5 | -12.8%
CCCCCCCCCCCCCCCCCCCCCCCCC(=O)O [pentacosanoic-acid] | -2.75 | -2.46 | -0.07 | -0.23 | -2.38%
Cc1cc(Nc2ncc(Cl)c(Nc3ccccc3S(=O)(=O)C(C)C)n2)c(OC(C)C)cc1C1CCNCC1 [ceritinib] | -0.41 | 1.21 | 2.17 | -2.36 | 58.8% (active)
CCc1c(-c2ccccc2)c(-c2ccccc2)nn1-c1ccccc1-c1cccc(OCC(=O)O)c1 | -2.24 | 3.84 | 0.2 | 0.13 | -0.58%
CCN(CC)CCOc1ccc(C(O)(Cc2ccc(Cl)cc2)c2ccc(C)cc2)cc1 (stereo not given) [Triparanol] | -0.73 | 1.69 | -1.43 | -2.54 | 51.4% (active)
CC(C)[C@H](CO)Nc1nc(Nc2ccc(C(=O)O)c(Cl)c2)c2ncn(C(C)C)c2n1 [purvalanol-B] | 11.3 | 5.29 | 0.04 | 4.65 | -1.55%
